Screening results as filed in PubChem BioAssay.
ATXN viability – Viability Counterscreen for Primary qHTS for Inhibitors of ATXN expression. S2 cells (HEK-293 line with an ATXN2-luciferase reporter) viability, CellTiter-Fluor protease fluorescence, 24 h. Potency, µM (doses to about 56.7 µM), actives largely listed as cytotoxic. hit rate 0.49% among 400,000. AID 651635, 2014; further: potency means the concentration at half of the fitted maximal effect; nearly all actives have a fitted effect of over 40% in size
IL-1B inflam inh – qHTS for Inhibitors of Inflammasome Signaling: IL-1-beta AlphaLISA Primary Screen | AID 743279, 2014 | THP-1 LPS/ATP IL-1B secretion, AlphaLISA, 16 h; active compounds read low | activity change, % at 57.5 µM | hit rate 4.7% among 360,000; in the data active means activity change below about -50%; inconclusive means mostly about -30% to -49%; further: on the % scale 0 is the no-effect control and ±100 the full control effect
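THP-1 cells pretreated 1 hr with compounds (up to 57.5 uM final), then stimulated with LPS (250 ng/mL final) plus ATP (1.25 mM final); secreted IL-1B measured by AlphaLISA after 16 hr, decreased signal indicating inhibition.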
USP1-UAF1 inh – Inhibitors of USP1/UAF1: Primary Screen; hit rate 0.23% among 390,000; Potency, µM (doses to about 57.1 µM), inactives show at the highest dose activity change, negative = inhibition, actives largely listed as inhibitors; Ubiquitin carboxyl-terminal hydrolase 1 (Homo sapiens), O94782; recombinant USP1/UAF1, Ub-Rhodamine cleavage fluorescence; further: potency means the concentration at half of the fitted maximal effect; on the % scale 0 is the no-effect control and ±100 the full control effect; nearly all actives have a fitted effect of over 60% in size
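USP1/UAF1 complex (1 nM) preincubated 15 min at room temperature with compound, then Ub-Rho substrate (150 nM final) added. Kinetic fluorescence at 480/540 nm over 6 reads at 60 s intervals; 50 mM HEPES pH 7.8, 0.5 mM EDTA, 0.1 mg/ml BSA, 1 mM TCEP, 0.01% Tween-20.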
USP2a inh – qHTS Assay for Inhibitors of Ubiquitin-specific Protease USP2a Using CHOP2 as the Reporter. USP2 core, Ub-CHOP2 coupled fluorogenic reporter, 485/531. Ubiquitin carboxyl-terminal hydrolase 2 (Homo sapiens), O75604. hit rate 0.01% among 330,000. AID 463254, 2010. Potency, µM (highest dose often 38.3 µM), inactives show at the highest dose activity change, negative = inhibition, most hits filed as inhibitors;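 further: potency means the concentration at half of the fitted maximal effect; plate controls were DMSO wells for no effect and full inhibition by NEM control for full effect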
Target sequence (O75604 whole entry, looked up): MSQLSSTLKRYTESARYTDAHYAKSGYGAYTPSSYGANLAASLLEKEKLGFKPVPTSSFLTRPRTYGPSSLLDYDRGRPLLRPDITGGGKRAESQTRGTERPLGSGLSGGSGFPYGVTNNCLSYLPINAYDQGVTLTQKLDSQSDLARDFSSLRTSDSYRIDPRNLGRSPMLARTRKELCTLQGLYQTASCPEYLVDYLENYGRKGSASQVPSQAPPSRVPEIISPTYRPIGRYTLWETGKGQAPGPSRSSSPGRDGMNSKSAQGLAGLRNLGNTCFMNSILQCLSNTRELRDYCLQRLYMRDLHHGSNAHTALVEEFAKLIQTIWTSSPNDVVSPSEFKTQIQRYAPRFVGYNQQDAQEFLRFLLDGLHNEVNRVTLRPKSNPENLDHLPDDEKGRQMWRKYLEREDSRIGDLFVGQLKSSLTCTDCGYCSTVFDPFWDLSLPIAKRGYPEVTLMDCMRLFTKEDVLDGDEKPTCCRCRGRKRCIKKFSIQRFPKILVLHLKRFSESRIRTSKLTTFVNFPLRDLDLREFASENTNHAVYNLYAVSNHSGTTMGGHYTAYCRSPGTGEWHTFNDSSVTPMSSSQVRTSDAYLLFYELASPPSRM
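Cell-free coupled assay: 10nM USP2 core preincubated 30min RT with compound in Tris-HCl pH 8.0/CaCl2/CHAPS buffer, then 25nM Ub-CHOP2 and 25nM reporter substrate; fluorescence (Ex 485/Em 531) read after 60min RT, normalized to NEM inhibition, concentration-response curves fitted.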
ATXN2 expr inh – Primary qHTS for Inhibitors of ATXN expression | Potency, µM (titrated, usually from 57 µM), without a hit: at the top dose activity change, negative = inhibition, most hits filed as inhibitors | AID 1745845, 2022 | HEK-293 ATXN2-luciferase reporter, luminescence, 24 h | hit rate 0.72% among 360,000; further: potency means the concentration at half of the fitted maximal effect; on the % scale 0 is the no-effect control and ±100 the full control effect; nearly all actives have a fitted effect of over 55% in size
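qHTS (up to 57 uM final) was run with 24 h compound exposure of reporter cells at 37 °C. Each well was multiplexed: SteadyGlo luminescence measured ATXN2-luciferase expression after a fluorogenic Gly-Phe-AFC viability readout (25 uM final).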
* hit, by the source's call; i = inactive; ? = inconclusive; . = not tested or not shown; [ ] = dose if it differs, or a comment. Hits are enriched below; roughly 4.8% of the tested compounds scored in any of these assays. Unless noted, the call rests on the fitted dose curve; in most records, active means well fitted curve in the direction sought with a large enough effect; inconclusive means small, poorly fitted or top-dose-only effect, or another doubt; inactive means no such curve, though single readings can be large; an effect the other way counts as inactive or inconclusive.

SMILES	ATXN viability	IL-1B inflam inh	USP1-UAF1 inh	USP2a inh	ATXN2 expr inh
COc1cc(CNC(=O)c2sc3ncccc3c2-n2cccc2)cc(OC)c1OC	?	.	-20%	.	-25%
COCCn1c(SCC(=O)Nc2cccc(S(N)(=O)=O)c2)nc2cc(Cl)ccc2c1=O	i	-68*	-4%	-2%	-15%[11.3 µM]
CN(C)CCCN(C(=O)CCS(=O)(=O)c1ccccc1)c1nc2cc3c(cc2s1)OCO3	?	-107*	-7%	0%	?
NS(=O)(=O)c1ccc(N/N=C/c2ccncc2)cc1	i	0	-12%	-1%	-7%
Cc1cc(C(=O)Cn2ncc(Cl)c(Cl)c2=O)c(C)n1CC(F)(F)F	?	-99*	2%	2%	?
COc1ccc(Cn2c(/C=C/c3ccccc3)nc3ccccc32)cc1	i	-78*	-7%	-1%	99%
Cc1ccc(S(=O)(=O)ON=C2CCN(S(=O)(=O)c3ccccc3)CC2)cc1	i	-1	-6%	1%	5%
Cc1ccc(Nc2nc(-c3ccc(O)c(O)c3)cs2)nc1	i	-77*	-14%	0%	13%
COc1ccc(-n2c(CCNC(=O)c3ccc(-c4cccc(F)c4)cc3)nnc2SC)cc1	i	.	.	.	.
O=C(NC1CCCCC1c1ccccc1)c1ccccc1 (stereo not given)	i	-6	3%	.	9%
CCCOP(=O)(c1ccc(N(C)C)cc1)C(O)c1ccc(Cl)cc1 (stereo not given)	i	-14	0%	3%	-6%
C[C@@H]1CN([C@@H](C)CO)C(=O)c2cc(Br)cnc2O[C@H]1CN(C)C(=O)C1CC1	i	-5	-14%	.	7%
O=C(/C=C/c1cccc(Br)c1)c1ccc2c(c1)OCO2	?	-104*	?	0%	-2%
O=C(Nc1cc(C(F)(F)F)ccc1-n1cncn1)c1ccc(Br)cc1	i	?	-10%	2%	-32%
CS(=O)(=O)c1ccc(-c2cnc(N)c(C(=O)Nc3ccccc3)n2)cc1	.	.	.	.	-12%
Cc1cnc(CNC(=O)C2CCC(=O)N(CCc3cccc(F)c3)C2)[nH]1 (stereo not given)	i	2	-6%	1%	5%
COc1ccc(C(=O)N/N=C/c2cccc3cccnc23)cc1	i	133	-14%	1%	22µM*
C=CCN(c1ccccc1)S(=O)(=O)c1cccc(C(=O)NCC(c2ccc(OC)cc2)N2CCCCC2)c1 (stereo not given)	i	-66*	-9%	0%	?
O=C(c1ccccc1)N1CCN(Cc2c[nH]c3ccccc23)CC1	i	-83*	-1%	1%	-10%
O=C(N/N=C/c1ccc([N+](=O)[O-])o1)c1ccc2c(c1)OCO2	i	-6	-11%	0%	10µM*
Cc1nc2cc(-c3ccc(Cl)cc3)nn2c(NCCN(C)C)c1C	i	-75*	-15%	8%	0%
CCC(C)c1ccccc1OCC(=O)Nc1ccc(S(=O)(=O)Nc2cc(C)on2)cc1 (stereo not given)	?	.	-37%	.	5%
COc1cc2ccccc2cc1C(=O)Nc1ccc(Cl)c(-c2nc3ccccc3o2)c1	i	.	-17%	.	-3%
COc1ccc2[nH]c(CN3CCC(CO)(CCOc4ccccc4)CC3)c(C)c2c1	i	-202*	-18%	1%	52%
COc1ccc(-c2n[nH]c(C(F)(F)F)c2-c2cc3ccccc3o2)c(O)c1	?	-54*	-14%	-21%	?
CCc1cc(SC#N)cc(C)c1NC(=O)CCl	?	-101*	-15%	-1%	?
C=CCNc1nc(Nc2ccc(OC)c(OC)c2)c2sc(-c3ccccc3)cc2n1	i	-108*	.	.	0%
